Measurements from PubChem BioAssay AID1159580 (chemical genetic matrix, 2015).
The campaign covered roughly 5,500 compounds. About 2,000 (36%) were called active. Another 18% or so got no clear call; they are omitted. No stated cut-off is given here; in the data, active means normalized growth mostly below about 0.91 (no sharp cut-off); inconclusive means no clear call, values can overlap the other calls; inactive means mostly above about 0.92. The list shows a part of the results.

Assay: chemical genetic growth profiling, strain panel (AID 1159580);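 further: tested at 20 µM; growth read once vehicle control cultures reached saturation at 30 °C; 1 = growth at the plate median or of vehicle wells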
Details: S. cerevisiae deletion strains, growth OD

Measured: normalized growth

Nc1ncnc2c1ncn2C1OC2COP(O)(=S)O[C@@H]2[C@@H]1O (some centres undefined)
inactive: locus YAL013W, strain DEP1, stronger effect = lower value 1.01 | locus YAL040C, strain CLN3, stronger effect = lower value 1.01 | locus YDR150W, strain NUM1, stronger effect = lower value 1.02 | locus YDR363W, strain ESC2, stronger effect = lower value 0.99 | locus YER002W, strain NOP16, stronger effect = lower value 0.989 | locus YGR078C, strain PAC10, stronger effect = lower value 1 | locus YJR075W, strain HOC1, stronger effect = lower value 0.997 | locus YNL128W, strain TEP1, stronger effect = lower value 1.01 | locus YNL153C, strain GIM3, stronger effect = lower value 1.03 | locus YNL175C, strain NOP13, stronger effect = lower value 1.03 | locus YNL197C, strain WHI3, stronger effect = lower value 1.02 | locus YNL224C, strain SQS1, stronger effect = lower value 1.02 | locus YOR083W, strain WHI5 (second series), stronger effect = lower value 0.997 | locus YPL241C, strain CIN2, stronger effect = lower value 1.01
